According to PubChem BioAssay (NCI):
Compounds without any hit were thinned out: in the full panel of roughly 83,000, 20% have a hit.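 Results are percent growth after 48 hours of single-concentration exposure. 100 means growth as in untreated cells, lower positive values show inhibition; negative values down to -100 show cell death.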 Values without a mark were called inactive. Calls of active or inactive are those of the source. Rule for the calls: active = growth percent below 10; inactive = the rest.

What follows are molecules tested on SK-MEL-5 melanoma (assay: NCI-60 one-dose screen, 48 h (100 = growth as untreated, 0 = no growth, -100 = all killed)). Conditions: 10 µM unless noted.

Point of comparison: `COc1cc(/C=C/C(=O)c2ccccc2)ccc1Oc1nc(NCCO)nc(N2CCOCC2)n1`, growth 99.3%. Against it:
- Nc1cc(-c2c[nH]c3ccccc23)nc2cc(-c3c[nH]c4ccccc34)nn12 — lower, 45.6%
- Oc1c(Cl)cc(Cl)c2ccc(CN3CCCCC3)nc12 — lower, 33.1%
- CS(=O)(=O)c1ccc(-c2nc3ccccn3c2/C=N/Nc2nc(-c3ccc(Br)cc3)cs2)cc1 — lower, 96.5%
- C=CCn1c(SCC(=O)c2ccc(Br)cc2)nnc1-c1c[nH]c2ccccc12 — lower, 95.9%
- COC1CCN(Cc2ccc3c(NNC(=O)c4cnccn4)nc4cc(F)ccc4n23)C1 (configuration not stated) — lower, 15.9%
- CC(C)NC(=O)c1cc(-c2ccc(NC(=O)Nc3ccc(N4CCOCC4)c(C(F)(F)F)c3)cc2)nc2cccnc12 — lower, 78.7%
- O=C(CSc1nccc(=O)[nH]1)Nc1ccc(-c2nc3ccccc3[nH]2)cc1 — higher, 99.7%

`CN(C)CCCOc1c2ccc(Cl)cc2nc2c1oc1ccccc12` was tested, and the growth was -97.9% (active).
For `O=C(N/N=C/c1ccco1)c1[nH]c2ccc(Br)cc2c1-c1ccccc1`, the growth was -16.2% (active).

Each molecule was assayed on UACC-62 melanoma in the same assay as above. Conditions: 10 µM unless noted.

Point of comparison: `CC1=C(C)C(=O)C(Nc2cccc(C(F)(F)F)c2)=C(Cl)C1=O`, growth 80.2%. Against it:
- CCN1CCN(/C(=N\c2sc(-c3ccccc3)nc2-c2ccccc2)c2ccccc2)CC1 — lower, 55.3%
- CCCCN1C(=O)/C(=c2\sc3n(c2=O)C2C(NN=3)N(CC)C(=O)N2CC)c2cc(Cl)ccc21 (configuration not stated) — lower, 47.5%
- COc1cc(/C=C/C(=O)c2ccc(C(F)(F)F)cc2)ccc1Oc1nc(NCCO)nc(N2CCOCC2)n1 — lower, 78.7%
- Nc1c(C(=O)Nc2ccc(Cl)cc2)sc2nc(-c3cnccn3)cc(-c3cccs3)c12 — lower, 69.5%
- Cc1ccc(-c2nc(C(Cl)Cl)nc3cc(-c4ccccc4)nn23)cc1 — lower, 55.7%
- CCOC(=O)c1c(NC(=O)c2cccc(C(F)(F)F)c2)sc2cc(O)ccc12 — higher, 97.9%
- COc1ccc(C(=O)/C=C/c2ccc(OCc3ccc(Cl)cc3)c(OC)c2)cc1OC — lower, 52.6%
- CN(C)CCCNc1c2ccccc2nc2c1oc1ccc(Cl)cc12 — lower, 52.1%
- COc1ccc(NC2=CC(=O)C(C)=C(C)C2=O)cc1 — higher, 95.4%
- C/C(=N\NC(N)=O)c1c(O)sc(=O)[nH]c1=O — higher, 92.6%
- NS(=O)(=O)c1ccc(Nc2nc(Nc3ccccc3)nc(-n3nc(-c4ccccc4)cc3-c3ccccc3)n2)cc1 — lower, 54.8%
- COc1cc(OC)c(C2C(Cl)C(=O)N2Nc2ncnc3ccccc23)cc1OC (configuration not stated) — higher, 91.7%
- Cn1cc(-c2cc(N)n3nc(-c4cn(C)c5ccc(Br)cc45)cc3n2)c2cc(Br)ccc21 — higher, 92.1%
- O=c1[nH]c2ccc(Cl)cc2cc1CSc1ccccc1Nc1nccc(-c2ccc(Cl)cc2)n1 — lower, 75.9%
- COc1ccc(-c2nc3ccc(-c4nnc(SCC(=O)Nc5ccc(C(=O)/C=C/c6ccccc6)cc5)o4)cc3[nH]2)cc1OC — higher, 95%
- N#Cc1nc(-c2ccccc2)oc1S(=O)(=O)N1CCN(CCc2ccccn2)CC1 — higher, 83.6%
- COc1cc(/C=C/C(=O)c2ccc(F)cc2)ccc1Oc1nc(NCCO)nc(N2CCOCC2)n1 — lower, 57.2%

For `O=C1C2=C(C(=O)c3c(O)cccc31)C(c1ccco1)c1sc(=O)[nH]c1S2` (configuration not stated), the growth was -74.9% (active).
With `OC1CCN(CCCOc2c3ccc(Cl)cc3nc3c2oc2ccc(Cl)cc23)CC1` the growth was -68.4% (active).
`O=C(N/N=C/c1ccc([N+](=O)[O-])o1)c1[nH]c2ccc(Br)cc2c1-c1ccccc1` was tested, and the growth was 6.4% (active).
With `OC1CCN(CCCOc2c3ccccc3nc3c2oc2ccccc23)CC1` the growth was -57.8% (active).
With `COc1ccc(-n2c(SCC(=O)Nc3ccc(-c4nc5ccccc5[nH]4)cc3)nc3ccccc3c2=O)cc1` the growth was -18.3% (active).
For `OC1CCN(CCCOc2c3ccc(Cl)cc3nc3c2oc2ccccc23)CC1`, the growth was -69.7% (active).
With `CN(C)CCCOc1c2ccc(Cl)cc2nc2c1oc1ccc(Cl)cc12` the growth was -68.1% (active).
With `Cc1[nH]nc2ncc(C#Cc3cncc(C(=O)Nc4ccc(CN5CCN(C)CC5)c(C(F)(F)F)c4)c3)cc12` the growth was -15.8% (active).
For `CN1CCN(Cc2ccc(NC(=O)c3cncc(C#Cc4cnc5[nH]ncc5c4)c3)cc2C(F)(F)F)CC1`, the growth was 1.56% (active).
